PLK1 kinase inh: inhibitors of human PLK1 kinase; recombinant PLK1 kinase, TR-FRET peptide phosphorylation; inhibition, % at 10 µM; 0.53% of 97,000 active; AID 619;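 active = inhibition of 50% or more in the single-concentration screen; inactive = inhibition below 50%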;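 note: 0% = DMSO max control and 100% = H-89 dihydrochloride min control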
Cav3 T inh: inhibitors of human Cav3.2 T-type calcium channel; O95180; Cav3.2-expressing cells, Fluo-4 calcium fluorescence FDSS; hits give low values; B-score at 10 µM; 4% of 100,000 active; AID 449739;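 active = single-dose well whose peak fluorescence ratio is a statistical outlier from its plate by either plate-standardised score or position-corrected B-score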
SDO1 yeast rescue: restores growth of sdo1-depleted yeast. AID 817. S. cerevisiae sdo1-depleted JHY4D growth rescue, OD600 30 h; hits give high values; pdr5 snq2 efflux-pump mutant strain. z-score at 10 µM. 0.21% of 140,000 active;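 active = z-score above 3 at both the 24 hr and the 30 hr optical density reads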;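 note: z-score against mean and SD of all compound wells on the same plate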
hDAT+cocaine: modulates human dopamine transporter uptake under cocaine | Q01959 | LLC-PK1 hDAT cells, [14C]-dopamine uptake with cocaine IC80; actives deviate in either direction | B-score at 10 µM | 1.3% of 110,000 active;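 active = Z score or B-score, a plate-position-corrected score, falls beyond the plate's 99.7% confidence bounds, in either direction; inactive = both scores lie inside the 99.7% bounds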;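 note: scored against the spread of the other compound wells on the same plate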
PLK1 PBD inh: Plk1 (human) PBD binding inhibition | P53350 | Plk1 PBD phosphopeptide binding, fluorescence polarization | inhibition, %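 (tested at about 20 µM)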 | 0.13% of 97,000 active | AID 693; in the data active = inhibition above about 34%, passing the limit was not always enough
Pyk2 oligo antag: Pyk2 (human) oligomerization antagonism | z-score (the deposit names both 25 µM and 10 µM) | Q293 cells, Pyk2 FERM NanoBiT luminescence; hits give low values | 0.83% of 99,000 active | Q14289;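 active = Z-score of -3 or lower, scaled per plate to the spread of control and sample wells; inactive = z-score above -3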;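 note: negative z-score means lost luminescence so less FERM oligomerization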
Starred values were filed as active, the others as inactive; / = not tested or not shown; ! = a repeat was not active. An excerpt weighted towards active compounds, which were near 4.7% of everything screened.

SMILES | PLK1 kinase inh | Cav3 T inh | SDO1 yeast rescue | hDAT+cocaine | PLK1 PBD inh | Pyk2 oligo antag
Cc1ccc(Nc2nc(N)nc(CN3CCN(Cc4ccc5c(c4)OCO5)CC3)n2)cc1 | -13.5 | -2.37 | 0.1 | 0.184 | -4.1 | -0.35
CC1CC(N(C(=O)c2ccccc2Cl)c2ccccc2)c2ccccc2N1 (stereo not given) | 7.3 | / | -1.28 | / | -0.6 | -3.65*
CC(C)c1ccc(C(=O)NN2C(=O)C3CCCCC3C2=O)cc1 (stereo not given) | / | / | -0.67 | / | / | /
CCc1ccc2[nH]c(=O)c(C(c3nnnn3CCOC)N3CCN(c4ccccc4)CC3)cc2c1 (stereo not given) | -5.8 | -1.79 | -0.36 | 0.723 | -23.6 | 0.07
COc1cccc(N(C(=O)Cn2nnc(-c3cccs3)n2)C(C(=O)NC(C)C)c2ccc(C)o2)c1 (stereo not given) | -8.6 | -0.0824 | -1.65 | 0.0634 | 17.6 | -3.5*
Cc1cccc(-n2ncc3c(NCc4ccccc4)ncnc32)c1 | / | / | -1.75 | 1.98 | / | /
S=C1N(c2ccccc2)C(c2ccc(Cl)cc2)N2CCCN12 (stereo not given) | -10.9 | -4.85* | -1.5 | -0.836 | 21.9 | -0.64
Cn1cccc1Cc1nnc(SCC(=O)Nc2ccc(F)cc2F)n1-c1ccc(F)cc1 | -18.5 | -4.52* | -1.68 | -8.37* | -24.2 | /
O=C(CSc1nc2ccccc2c(=O)n1Cc1ccco1)N1CCN(c2ccccc2)CC1 | -3.3 | -4.89* | -1.43 | 0.076 | -8.2 | -1.02
CCOC(=O)c1sc(NC(=O)CSc2nnc(C(C)C)n2C)nc1C | -1.6 | -0.197 | -0.77 | 1.1 | -13.1 | 1.17
COC(=O)C1=C(C)NC2=C(C(=O)CC(C)(C)C2)C1c1cn(Cc2ccc(Br)cc2)nc1-c1ccccc1 (stereo not given) | -13.1 | -4.73* | -0.87 | 0.816 | 6.7 | -3.26*
O=C(CSc1nc2ccccc2c(=O)n1Cc1ccco1)c1ccccc1 | -3.3 | -2.18 | -2.13 | 0.0328 | 21.0 | 1.02
Cc1cc2oc(=O)cc(CN3CCCCC3)c2cc1C(C)C | -9.3 | -4.73* | -0.44 | 0.582 | -1.0 | 0.29
COC(=O)Nc1ccccc1C(=O)N1CCCCC1 | -12.2 | 0.0287 | 0.13 | -2.74* | 20.6 | 0.67
CC(C)c1ccc(CC(C)C2C3=C(CCCC3=O)OC3=C2C(=O)CCC3)cc1 (stereo not given) | -13.1 | -2.78 | -1.49 | 0.348 | -0.2 | -4.24*
C=CCSc1nc(N)c(C#N)c(-c2ccc(C)cc2)c1C#N | -14.0 | 0.469 | -1.03 | -0.654 | 0.1 | -3.46*
CC(C)C(=O)N1CCN(c2ccccc2NC(=O)Cc2ccc(Cl)cc2)CC1 | -10.4 | -4.98* | -0.93 | -0.428 | 0.6 | -0.41
Cc1ccccc1N(CC(=O)N/N=C/c1cc(C)n(-c2ccccc2C)c1C)S(C)(=O)=O | -20.3 | -9.75* | -0.26 | -2.69* | 2.6 | -0.45
CCc1ccc(CNC(=O)C(=O)NCCc2ccc(OC)c(OC)c2)cc1 | -9.3 | -5.31* | / | 0.609 | -15.9 | 0.4
Cc1cccc(C)c1NC(=O)C(c1ccc([N+](=O)[O-])cc1)N(C)C(=O)c1ccccn1 (stereo not given) | / | / | 1.21 | / | / | 0.07
CCCn1nc(C(=O)Oc2ccc3c(C)cc(=O)oc3c2)c2ccccc2c1=O | / | / | 0.16 | / | / | /
CC(C)(CO)NCC(=O)Nc1cc(C(F)(F)F)cc(NC(=O)CNC(C)(C)CO)c1Cl | / | / | 0.26 | / | / | /
COc1cccc(NC(=S)NCCC(c2ccccc2)c2ccccc2)c1 | -14.3 | -6.92* | -0.36 | 0.832 | -3.8 | -0.83
CC(C)Nc1cc(N2CCCC2)ccc1[N+](=O)[O-] | -0.9 | 0.823 | -0.37 | -0.0805 | -16.4 | -3.04*
CC(C)(C)NC(=O)C(c1c[nH]c2ccccc12)N(C(=O)Cn1nnc(-c2ccc(Cl)cc2)n1)c1ccccc1F (stereo not given) | / | / | -0.14 | / | / | /
SMILES | PLK1 kinase inh | Cav3 T inh | SDO1 yeast rescue | hDAT+cocaine | PLK1 PBD inh | Pyk2 oligo antag
CCOc1ccc(-c2nnc(-c3ccc(OC)cc3)o2)cc1 | -11.3 | -0.474 | -1.3 | 0.238 | 14.9 | -0.94
CC(=O)N1CCc2cc(S(=O)(=O)NC(CC(C)C)C(=O)N3CCn4c3nc3ccccc34)ccc21 (stereo not given) | -13.6 | 0.985 | 0.6 | -0.624 | -9.4 | -3.72*
CCOC(=O)c1ccc(NC(=O)CN2C(=O)CSC(C)C2=O)cc1 (stereo not given) | / | / | 1.46 | / | / | /
O=C(CN1CCc2ccccc21)NCc1ccccc1Cl | / | / | 0.01 | / | / | /
Cc1ccc(S(=O)(=O)NC(=O)c2ccc(-c3ccc(-c4ccccc4)cc3)o2)c(C)c1 | / | -4.3* | -0.56 | -2.15* | / | /
CCOC(=O)Cc1csc(/N=C/c2c(O)n(-c3ccccc3C(F)(F)F)c(=O)c3ccccc23)n1 | / | / | -0.04 | / | / | /
CN(C(=O)CSCC(=O)O)C1CCCCC1 | / | / | 0.72 | / | / | /
Cc1ccc(/C=C/C(=O)Nc2ccccc2C(N)=O)cc1 | / | / | 0.08 | / | / | /
